How the values were obtained:
Assay in all cases: PBM binding z-score (relative to random genomic background probes); higher = stronger binding; sequences stand for … in GC…GCGATTGACAGCGTAGAATGAAGG
[1] = test system: FXR:RXRa (NR concentration 270 nM, RXRa partner concentration 90 nM)
Summary of the method: (§1)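 Scanned fluorescence from custom Agilent 4×180K protein-binding microarrays was regression-normalized. Binding z-scores use random background probes as reference. Ligand-free nuclear receptor dimers were incubated on the arrays for 1 h and detected with antibodies against each partner (one per run).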

[2] = test system: LXRa:RXRa (NR concentration 270 nM, RXRa partner concentration 90 nM)
Summary of the method: as §1

[3] = test system: LXRa homodimer (NR concentration 270 nM)
Summary of the method: as §1

[4] = test system: LXRb:RXRa (NR concentration 270 nM, RXRa partner concentration 90 nM)
Summary of the method: as §1

[5] = test system: LXRb homodimer (NR concentration 270 nM)
Summary of the method: as §1

[6] = test system: PPARa:RXRa (NR concentration 270 nM, RXRa partner concentration 90 nM)
Summary of the method: as §1

[7] = test system: PPARg:RXRa (NR concentration 180 nM, RXRa partner concentration 90 nM)
Summary of the method: as §1

[8] = test system: PPARg:RXRa 270nM:90nM, anti-RXR (NR concentration 270 nM, RXRa partner concentration 90 nM)
Summary of the method: as §1

[9] = test system: PPARg:RXRa 30nM:10nM, anti-RXR (NR concentration 30 nM, RXRa partner concentration 10 nM)
Summary of the method: as §1

[10] = test system: PPARg:RXRa 90nM:30nM, anti-RXR (NR concentration 90 nM, RXRa partner concentration 30 nM)
Summary of the method: as §1

[11] = test system: PPARg:RXRa DBDmut IVT, anti-RXR (DBD mutation: RXRa K156A/R161A, NR concentration 270 nM, RXRa partner concentration 90 nM)
Summary of the method: as §1

[12] = test system: PPARg:RXRa IVT, anti-PPARg (NR concentration 270 nM, RXRa partner concentration 90 nM)
Summary of the method: as §1

[13] = test system: PPARg DBDmut:RXRa IVT, anti-PPARg (DBD mutation: PPARg1 K132A/R137A, NR concentration 270 nM, RXRa partner concentration 90 nM)
Summary of the method: as §1

[14] = test system: PPARg DBDmut IVT, anti-PPARg (DBD mutation: PPARg1 K132A/R137A, NR concentration 270 nM)
Summary of the method: as §1

[15] = test system: PPARg homodimer (NR concentration 180 nM)
Summary of the method: as §1

[16] = test system: PXR:RXRa (NR concentration 270 nM, RXRa partner concentration 90 nM)
Summary of the method: as §1

[17] = test system: PXR homodimer (NR concentration 270 nM)
Summary of the method: as §1

[18] = test system: RARa:RXR (NR concentration 270 nM, RXRa partner concentration 90 nM)
Summary of the method: as §1

[19] = test system: RARa homodimer (NR concentration 270 nM)
Summary of the method: as §1

[20] = test system: RARb:RXRa (NR concentration 270 nM, RXRa partner concentration 90 nM)
Summary of the method: as §1

| Sequence | PBM binding z-score [1] | PBM binding z-score [2] | PBM binding z-score [3] | PBM binding z-score [4] | PBM binding z-score [5] | PBM binding z-score [6] | PBM binding z-score [7] | PBM binding z-score [8] | PBM binding z-score [9] | PBM binding z-score [10] | PBM binding z-score [11] | PBM binding z-score [12] | PBM binding z-score [13] | PBM binding z-score [14] | PBM binding z-score [15] | PBM binding z-score [16] | PBM binding z-score [17] | PBM binding z-score [18] | PBM binding z-score [19] | PBM binding z-score [20] |
| --- | --- | --- | --- | --- | --- | --- | --- | --- | --- | --- | --- | --- | --- | --- | --- | --- | --- | --- | --- | --- |
| CCTAGCAGGCCAACCTGGGTCACTCAAGGCTTGA | 1.14 | 1.36 | -0.307 | 1.16 | -1.09 | 2.05 | 0.131 | 0.239 | -0.969 | -0.0466 | 1.14 | 1.46 | -0.885 | -0.95 | 0.425 | 1.46 | -0.576 | 1.44 | 0.141 | 1.96 |
| GATACCGGGTCAAGGCCAGAGTACGCGTATTGAT | 4.87 | 2.87 | -0.172 | 2.45 | -1.08 | 5.08 | 5.25 | 4.57 | 1.31 | 3.21 | 2.4 | 4.67 | 0.967 | 0.0234 | 0.895 | 2.62 | 0.124 | 2.97 | 0.054 | 3.9 |
| CAAACTAGGTGAAAGGTCAAAGTCGAGCCAACCA | 6.87 | 6.26 | 4.36 | 6.08 | 2.26 | 7.39 | 14.1 | 11.5 | 15.3 | 14.2 | 8.64 | 9.19 | 5.27 | 2.48 | 8.98 | 6.14 | 1.76 | 8 | 3.76 | 5.05 |
| ATCTCTAGGTAACTAAGTTCAGTGAATGCCGAAC | 0.51 | 0.962 | 1.22 | 1.02 | 0.792 | 1.32 | 0.573 | 0.892 | 0.181 | 0.816 | 2.67 | 2.89 | 1.24 | 1.19 | 1.29 | 2.49 | 2.44 | 1.25 | 0.922 | 1.37 |
| AGAATGAGGTTATACGTAGAACAGGGAAGAAAGT | 2.01 | 1.58 | -0.14 | 1.56 | 0.0441 | 3.07 | 2.2 | 1.83 | 1.07 | 1.68 | 4 | 1.9 | 1.52 | 1.09 | 1.26 | 1.09 | 0.773 | 1.36 | -0.459 | 1.36 |
| CATACAGGGTCAGCTAGGCCAGAGTCGGGACGGC | 4.49 | 3.06 | -0.0518 | 1.97 | 0.537 | 4.21 | 3.11 | 3.03 | 0.551 | 1.92 | 1.33 | 2.55 | 0.623 | 0.297 | 2.62 | 2.15 | -0.0453 | 3.26 | 0.539 | 4.13 |
